# Source: PubChem BioAssay (several laboratories)
# Rce1 inh: blocks yeast Ras-converting enzyme. Q03530. yeast membranes, quenched prenylated peptide cleavage fluorescence. calls only. 0.27% of 290,000 active. AID 2563;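 active means fall in fluorescence gain of 50% or more versus controls, with final raw signal at or below 3038400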;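 further: plate controls were neutral control wells for no effect and wells lacking membranes for full effect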
# ANO1 activ: activators or potentiators of mouse TMEM16A chloride channel; AID 623877; 0.3% of 340,000 active; HEK293 TMEM16A/YFP-H148Q/I152L, iodide quench fluorescence; stronger effect = lower value; Q8BHY3; B-score at 10 µM;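 active means fluorescence-ratio B-score plate-corrected deviation score at least 3 library SD below zero, with starting fluorescence score within 5 deviations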;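 further: channel opened by trigger with iodide after compound preincubation; score built on the fluorescence ratio of max minus min over baseline; more negative score means more quench and so TMEM16A activation or potentiation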
# Target sequence (Q8BHY3 whole entry, looked up): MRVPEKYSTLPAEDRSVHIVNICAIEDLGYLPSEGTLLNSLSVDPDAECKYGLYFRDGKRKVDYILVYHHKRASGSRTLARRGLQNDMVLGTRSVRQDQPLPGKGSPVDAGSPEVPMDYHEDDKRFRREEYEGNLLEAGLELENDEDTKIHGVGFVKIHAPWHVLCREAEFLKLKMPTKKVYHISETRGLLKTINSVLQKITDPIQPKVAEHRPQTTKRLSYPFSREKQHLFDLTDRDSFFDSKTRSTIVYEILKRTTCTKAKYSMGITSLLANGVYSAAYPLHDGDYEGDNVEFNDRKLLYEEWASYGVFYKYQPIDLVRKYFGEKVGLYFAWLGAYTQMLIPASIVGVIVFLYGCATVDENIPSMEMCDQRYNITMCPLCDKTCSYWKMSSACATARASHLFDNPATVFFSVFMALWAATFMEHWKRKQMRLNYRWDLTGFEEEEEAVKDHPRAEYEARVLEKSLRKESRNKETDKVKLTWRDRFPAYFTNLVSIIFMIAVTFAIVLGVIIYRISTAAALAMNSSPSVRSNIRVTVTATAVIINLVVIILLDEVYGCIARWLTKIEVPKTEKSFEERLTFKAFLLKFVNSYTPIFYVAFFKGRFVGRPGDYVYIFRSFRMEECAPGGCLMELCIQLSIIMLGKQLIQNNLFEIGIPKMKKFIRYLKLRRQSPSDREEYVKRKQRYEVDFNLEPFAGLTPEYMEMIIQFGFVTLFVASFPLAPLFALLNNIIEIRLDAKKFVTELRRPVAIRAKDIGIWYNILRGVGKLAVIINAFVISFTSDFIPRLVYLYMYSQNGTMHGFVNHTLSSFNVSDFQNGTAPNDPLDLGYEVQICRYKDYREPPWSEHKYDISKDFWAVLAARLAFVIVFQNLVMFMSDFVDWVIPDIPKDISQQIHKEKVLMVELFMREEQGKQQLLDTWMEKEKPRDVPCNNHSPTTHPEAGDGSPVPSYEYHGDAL
# CHT PAM: allosteric activators of human choline transporter CHT. CHT-expressing cells, membrane potential dye, choline EC20; stronger effect = higher value; LV-AA mutant CHT in HEK293 cells. 0.49% of 310,000 active. B-score at 10 µM;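 active means initial fluorescence not abnormally high and integrated response B-score, plate-corrected, over 3 SD above library mean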
# CHT inh: inhibits the human high affinity choline transporter; Q9GZV3; CHT-expressing cells, membrane potential dye, choline response; stronger effect = lower value; B-score at 10 µM; 0.86% of 310,000 active;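 active means B-score over 3 SD under the library average, and starting fluorescence ratio not unusually high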;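 further: choline stimulus applied at its EC90 after an EC20 pre-addition; B-score computed on integrated fluorescence ratio after choline addition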
# Kir21 inh: inhibitors of mouse Kir2.1 inward-rectifier potassium channel | HEK293-Kir2.1, FluxOR thallium flux fluorescence; stronger effect = lower value | P35561 | B-score at 10 µM | 0.85% of 310,000 active;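 active means fluorescence ratio B-score at or below minus 3 SD of library scores, with starting-brightness B-score within 2 SD, cut at about -4.2 in these data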;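 further: channel flux triggered by added potassium and thallium sulfate stimulus; B-score of peak minus minimum fluorescence over baseline after thallium stimulus; more negative B-score means stronger Kir2.1 block with less thallium influx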
# TMEM16A inh: inhibitors of mouse TMEM16A calcium-activated chloride channel. Q8BHY3. HEK293 TMEM16A/YFP iodide influx fluorescence, ionomycin. normalized B-score (activity score, 25-100; higher = stronger inhibition) at 10 µM. 1.2% of 310,000 active. AID 588511;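 active means ratio plate-corrected score three or more library SD toward inhibition, starting fluorescence score within five deviations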;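 further: score derived from kinetic fluorescence span divided by baseline fluorescence per well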
# Numbers without * were called inactive; i = inactive; . = no result given; + = active, no number. Rows were chosen to be rich in hits. Some 3.2% of all compounds tested hit in one or more screens of this group.
SMILES,Rce1 inh,ANO1 activ,CHT PAM,CHT inh,Kir21 inh,TMEM16A inh
OCCN1CCN(CC(O)COc2ccc(C34CC5CC(CC(C5)C3)C4)cc2)CC1 (stereo not drawn),i,i,i,i,-4.4*,i
COc1ccc2c(c1)cc1n2CCN2CCCN=C12,i,i,i,-6.2*,1.1,i
CN(C)S(=O)(=O)c1cccc(NC(=S)N/N=C/c2ccc(O)c(O)c2O)c1,i,i,.,.,-5.4*,.
Clc1ccc(-c2nnc(SCc3nc(-c4ccccc4)no3)o2)cc1,i,-4.7*,i,i,-0.34,i
CCOC(=O)c1ccc(CC2S/C(=C(\C#N)C(C)=O)NC2=O)cc1 (stereo not drawn),i,i,i,i,-1.1,i
COC(=O)c1ccc(-c2ccc(CNCC(O)c3ccccc3)o2)cc1 (stereo not drawn),+,i,i,i,0.95,i
O=C(NC(=S)N1CCN(c2ccc(F)cc2)CC1)C12CC3CC(CC(C3)C1)C2,i,-5.4*,i,i,-0.38,i
Cc1nn(C(=O)c2ccco2)c(C)c1Sc1ccc([N+](=O)[O-])cc1,i,i,i,i,0.46,i
COc1ccc(/C=C/CN2CCCC(CCC(=O)NCc3ccc(F)c(F)c3)C2)cc1 (stereo not drawn),i,i,i,i,-4.9*,i
CCN(C(=O)C1CC1)C1CCS(=O)(=O)C1 (stereo not drawn),i,i,i,i,0.23,i
COc1cc(/C=N/N=C(N)N)ccc1OCc1ccc(Cl)cc1,i,i,i,i,-8.2*,100*
COc1ccc(CCNC(=O)c2ccc3c(=O)n4c(nc3c2)CCC4)cc1OC,.,i,.,.,.,.
Cc1ccc(N2C(=O)c3cccc([N+](=O)[O-])c3C2=O)cc1C,i,i,i,i,1.4,i
Nc1nc(Nc2ccc(Cl)cc2)nc2ccccc12,i,i,i,-8.3*,-14*,i
Cn1cc(SCC(=O)N2CCCc3ccccc32)c2ccccc21,i,i,i,i,-6.8*,i
N#C/C(=C\c1cccnc1)C(=O)Nc1cccc2ccccc12,i,i,i,i,-4.5*,i
O=C(O)C1Sc2[nH]c(=O)sc2C2c3cc(Cl)ccc3OC(=O)C12 (stereo not drawn),i,i,i,i,0.73,i
COc1cccc(/C=C2/NC(=O)NC2=O)c1OCC(=O)Nc1ccccc1,i,i,i,i,1.3,i
O=C(O)C1=C[C@@H](C2CCCCC2)C[C@@H](OCc2ccc(CO)cc2)O1,i,i,i,i,0.15,i
CCCCNc1c2c(nc3c(-c4ccccc4)c(C)nn13)CCC2,i,i,i,i,-0.74,i
Cc1cc(C)n(-c2ccc(C(=O)NCc3ccc(F)cc3)cc2)n1,i,i,i,i,-9.9*,i
O=C(COC(=O)Cc1ccccc1F)NC(=O)NC1CCCC1,.,i,.,.,.,.
COc1ccccc1NS(=O)(=O)c1cc(NC(=S)Nc2cc(C)cc(C)c2)ccc1Cl,i,-5.6*,i,i,-0.15,i
CN(CC1CCCO1)S(=O)(=O)c1ccc(C(=O)Nc2nc(-c3ccccn3)cs2)cc1 (stereo not drawn),.,i,i,i,.,25*
CC(=O)c1ccc(NC(=O)CN2c3cccc4cccc(c34)S2(=O)=O)cc1,.,-4.7*,.,.,.,.
SMILES,Rce1 inh,ANO1 activ,CHT PAM,CHT inh,Kir21 inh,TMEM16A inh
C=CCc1c(OC)ccc2ccc(=O)oc12,i,i,i,i,-0.32,i
C=C(C(=O)c1ccccc1)C(C)C(=C)C(=O)c1ccccc1,i,i,i,i,-4.4*,i
O=c1[nH]cccc1-c1nc2ccccc2n1Cc1cccc(Cl)c1,+,i,i,i,-2,i
Cc1ccc(C(=O)N/C(=C/c2ccco2)C(=O)Nc2cccc(C(=O)O)c2)cc1,+,.,i,i,-0.93,i
O=c1oc(C2(O)CCCCC2)cc2ccc(/C=C/c3ccc(F)cc3)cc12,.,i,.,.,.,.
CC1(C)Cc2cccc(OCC(=O)OCC(=O)c3ccccc3)c2O1,.,i,.,.,.,.
CCCCn1nc(-c2ccccc2)c2nc3ccccc3nc21,i,.,i,i,-6.7,i
COc1ccc(C2CCCN2CC(O)COc2ccccc2C(C)C)cc1 (stereo not drawn),i,i,10*,i,-11*,i
CC(=O)OCc1c(C(F)(F)F)nn(C)c1Sc1ccccc1,i,i,i,i,-0.12,i
OC(CNC1CCCCCC1)COc1cccc2ccccc12 (stereo not drawn),i,i,i,i,-4.9*,i
Cc1[nH]n(-c2ccccc2)c(=O)c1C(C[N+](=O)[O-])c1ccccc1Cl (stereo not drawn),i,i,i,i,0.02,i
CS(=O)(=O)C1=NSC2=NC(=O)/C(=C\c3cccn3-c3ccccc3Cl)C(=N)N21,i,i,i,i,2.7,i
O=C(/C=C/c1ccc(O)c(O)c1)OCCc1ccccc1,i,i,i,i,-0.94,100*
CN(C)c1ccc(/C=C2\C(=N)N3N=C(CC(=O)N4CCCCC4)SC3=NC2=O)cc1,i,-5.5*,i,i,-0.67,i
CC1CCC(NC(=O)c2nc(Cn3ccc([N+](=O)[O-])n3)no2)CC1 (stereo not drawn),.,i,i,i,0.46,i
CCN1/C(=C/c2ccc3cc(C)cc(C)c3[n+]2CC)Sc2cc(C)ccc21,.,i,.,.,.,.
CCN(CC)CCNC(=O)c1cn(CC)c2ccc(S(=O)(=O)N(C)C3CCCCC3)cc2c1=O,i,i,i,i,-0.72,i
COc1ccc(CCC(C)NCc2ccc(Cl)c(Cl)c2)cc1 (stereo not drawn),i,i,i,i,-4.5*,i
Cc1ccc(NC(=O)CC2NCCNC2=O)cc1Cl (stereo not drawn),i,i,i,i,-0.61,i
COc1ccc(S(=O)(=O)Nc2c(C)ccc3nsnc23)cc1OC,i,i,i,i,-5.1*,i
CCC1=NN(C(=O)c2ccc([N+](=O)[O-])cc2)C(O)(c2ccccc2)C1 (stereo not drawn),i,i,i,i,-0.49,25*
Cc1ccc(F)c(CNC(=O)C2CCC(=O)N(Cc3ccccn3)C2)c1F (stereo not drawn),i,i,i,i,-0.27,i
